# The supplement of paper PMC9135407
# Several values for one entry are separate records, joined by “and”; a condition that tells them apart may be missing. Equal values may be shown once. Where a name gives a salt, the structure may show the parent alone. The whole screen tested about 5,800 compounds, of which about 620 (11%) showed activity. The sample as a whole holds a higher share of actives than the screen did. A number with no mark means an inactive call.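 The calls were made as follows: active = score above a cut-off or among the top three wells of a plate; in these data no inactive exceeds 0.85.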
# Tested on: primary human hepatic stellate cells (donor 1)
# Experiment: scaled lipid accumulation score (0 = DMSO-like, 1 = nortriptyline-like); higher = stronger HSC inactivation (lipid re-accumulation), active = hit call of the paper
# Conditions: 48 h
# [1] = library stock concentration: 3.33 mM
# [2] = library stock concentration: 10 mM
# [3] = library stock concentration: 1 mM
# [4] = library stock concentration: 80 uM
# [5] = library stock concentration: 400 uM
# [6] = library stock concentration: 2 mM
# [7] = library stock concentration: 6.8 mM
smiles,measurement,setting,value
CC1(C)O[C@H]2CC(=O)OC[C@]23[C@H]2CC[C@@]4(C)[C@H](c5ccoc5)OC(=O)[C@H]5O[C@]54[C@]2(C)C(=O)C[C@@H]13 [Limonin],scaled lipid accumulation score,[1],≤ 0
same,scaled lipid accumulation score,[2],0.008
O=C(O)CCC/C=C/C[C@@H]1[C@@H](CC[C@@H](O)CCc2ccccc2)[C@H](O)C[C@@H]1O [5-trans Latanoprost (free acid)],scaled lipid accumulation score,[3],≤ 0
O=C1O[C@H]([C@@H](O)CO)C([O-])=C1O.[Na+] [Sodium ascorbate],scaled lipid accumulation score,[1],≤ 0
same,scaled lipid accumulation score,[2],≤ -0.001
CCCCC[C@H](O)/C=C/[C@H]1C(=O)C[C@H](O)[C@@H]1C/C=C\CCCC(=O)OCC(O)CO (stereo partly specified) [Prostaglandin D2-1-glyceryl ester],scaled lipid accumulation score,[3],≤ 0
CN1C(=O)C(Cc2c[nH]c3ccccc23)NC1=S (stereo unspecified) [Necrostatin-1],scaled lipid accumulation score,[4],0.008
same,scaled lipid accumulation score,[5],≤ 0
same,scaled lipid accumulation score,[6],≤ 0
same,scaled lipid accumulation score,[1],≤ -0.009 and ≤ 0
same,scaled lipid accumulation score,[2],≤ 0 and 0.03
CCCc1c(OCCCCc2nnn[nH]2)ccc(C(C)=O)c1O,scaled lipid accumulation score,[3],≤ 0 and ≤ -0.021
same,scaled lipid accumulation score,[2],0.011
COc1cc2c(cc1OC)-c1c/c(=N\c3c(C)cc(C)cc3C)n(C)c(=O)n1CC2 [Trequinsin],scaled lipid accumulation score,library stock concentration: 4.9 mM,0.164
same,scaled lipid accumulation score,library stock concentration: 12.3 mM,0.244
COc1cc2c(cc1OC)-c1c/c(=N\c3c(C)cc(C)cc3C)n(C)c(=O)n1CC2 [Trequinsin hydrochloride],scaled lipid accumulation score,[2],0.494 and 0.174
C#CC(N)CCC(=O)O (stereo unspecified) [gamma-Acetylinic GABA],scaled lipid accumulation score,[2],0.037
"C1CCC2(CC1)CCNCC2 [4,4-Pentamethylenepiperidine hydrochloride]",scaled lipid accumulation score,[2],0.028
CCCCCCCCCCCCCCCCCCCCCC(=O)NCCS(=O)(=O)O [N-Docosanoyl Taurine],scaled lipid accumulation score,[3],≤ 0
C(=C/CCNC)(/c1c2cccc1)\c3c(cccc3)CC2.Cl [Nortriptyline hydrochloride],scaled lipid accumulation score,[2],1.04 (active)
N[C@H]1CCN(O)C1=O,scaled lipid accumulation score,[2],≤ 0
NCc1cccc2ccncc12 [8-Isoquinoline methanamine (hydrochloride)],scaled lipid accumulation score,[3],0.003
CCCCCCNC(=O)Nc1ccc(S(=O)(=O)Nc2ccc(CCNC[C@H](O)COc3ccc(O)cc3)cc2)cc1,scaled lipid accumulation score,[2],0.462
O=C(O)CCCCCC[C@H]1C(=O)C[C@@H](O)[C@@H]1/C=C/[C@@H](O)Cc1ccccc1 [16-phenyl tetranor Prostaglandin E1],scaled lipid accumulation score,[3],0.017
CCCCCCCCCCCCCCCC(=O)OC[C@H](COP(=O)([O-])OCC[N+](C)(C)C)OC(=O)CCCC(=O)/C=C/C(=O)O,scaled lipid accumulation score,[3],0.034
O=C1C(Cl)=C(N2CCOCC2)C(=O)N1c1ccc(Cl)c(Cl)c1,scaled lipid accumulation score,[1],≤ -0.009
same,scaled lipid accumulation score,[2],≤ 0
COCC(=O)NC/C=C/c1ccc2ncnc(Nc3ccc(Oc4ccc(C)nc4)c(C)c3)c2c1 [listing 1 of 2 here],scaled lipid accumulation score,[4],≤ 0
same,scaled lipid accumulation score,[5],≤ 0 and ≤ -0.005
same,scaled lipid accumulation score,[6],≤ 0 and ≤ -0.005
same,scaled lipid accumulation score,[2],0.108
COc1ccc(Nc2ncnc3ccc(OC)cc23)cc1 [MPMQ hydrochloride],scaled lipid accumulation score,[2],0.051
COCC(=O)NC/C=C/c1ccc2ncnc(Nc3ccc(Oc4ccc(C)nc4)c(C)c3)c2c1 [listing 2 of 2 here],scaled lipid accumulation score,[2],1.46 (active)
NC1=NCCN1CC(=O)O [Cyclocreatine],scaled lipid accumulation score,[2],≤ 0
CCCCCCCCCCCCCCCC(=O)NCCS(=O)(=O)O [N-Palmitoyl Taurine],scaled lipid accumulation score,[3],≤ 0
CCCS(=O)(=O)Nc1ccc(F)c(C(=O)c2c[nH]c3ncc(Cl)cc23)c1F [listing 1 of 2 here],scaled lipid accumulation score,[4],≤ 0
same,scaled lipid accumulation score,[5],≤ 0 and 0.028
same,scaled lipid accumulation score,[6],≤ 0 and 0.042
same,scaled lipid accumulation score,[1],≤ 0
same,scaled lipid accumulation score,[2],≤ 0
"CCCS(=O)(=O)Nc1ccc(F)c(C(=O)c2c[nH]c3ncc(-c4ccc(Cl)cc4)cc23)c1F [Vemurafenib (PLX4032, RG7204)]",scaled lipid accumulation score,[1],≤ 0
same,scaled lipid accumulation score,[2],≤ 0
CCCS(=O)(=O)Nc1ccc(F)c(C(=O)c2c[nH]c3ncc(Cl)cc23)c1F [listing 2 of 2 here],scaled lipid accumulation score,[2],1.16 (active)
Cc1noc(-c2ccc(CSCCC(=O)O)cc2)c1NC(=O)OC(C)c1ccccc1Cl (stereo unspecified),scaled lipid accumulation score,[1],0.003
same,scaled lipid accumulation score,[2],≤ 0
CCCCCCCOC(=O)Cc1c(C)n(C(=O)c2ccc(Cl)cc2)c2ccc(OC)cc12 [Indomethacin heptyl ester],scaled lipid accumulation score,[3],0.015
CS(=O)(=O)c1ccc([C@H](O)[C@@H](COC(=O)CN)NC(=O)C(Cl)Cl)cc1 [Thiamphenicol glycinate],scaled lipid accumulation score,library stock concentration: 4.8 mM,0.01
O=C(O)Cn1nnc(-c2cc(N3CCC(Oc4cc(F)ccc4Br)CC3)no2)n1,scaled lipid accumulation score,[1],≤ 0
same,scaled lipid accumulation score,[2],≤ 0
CCCCC[C@H](O)/C=C/[C@@H]1[C@@H](C/C=C\CCCC(=O)N(CC)CC)[C@@H](O)C[C@H]1O [Prostaglandin F2.alpha. diethyl amide],scaled lipid accumulation score,[3],≤ 0
CCc1cccc(N(C)C(=N)Nc2cccc3ccccc23)c1.Cl,scaled lipid accumulation score,[2],0.912 (active)
CC1CCC(C(C)C)C(O)C1 (stereo not drawn) [Menthol(-)],scaled lipid accumulation score,[2],≤ -0.027
CC1(C)CC(=O)C(C2C3=C(CC(C)(C)CC3=O)Oc3ccccc32)C(=O)C1 (stereo unspecified),scaled lipid accumulation score,[2],≤ -0.002
CCCCCC1OC1C/C=C\C/C=C\C/C=C\CCCC(=O)O (stereo unspecified),scaled lipid accumulation score,library stock concentration: 100 uM,≤ -0.021
CC(=O)c1cnc2ccc(-c3cc(Cl)c(O)c(Cl)c3)nc2c1N[C@H]1CC[C@H](CN(C)C)CC1,scaled lipid accumulation score,[4],0.258
same,scaled lipid accumulation score,[5],0.847
same,scaled lipid accumulation score,[6],0.765
CC(=O)c1cnc2ccc(-c3cc(Cl)c(O)c(Cl)c3)nc2c1N[C@H]1CC[C@H](CN(C)C)CC1.Cl,scaled lipid accumulation score,[2],0.872 (active)
CCN(CC)CCNC(C(=O)OCCC(C)C)c1ccccc1 (stereo unspecified),scaled lipid accumulation score,[2],0.521
Cc1ccc(C(=O)NCCCCCC(=O)Nc2ccccc2N)cc1,scaled lipid accumulation score,[1],≤ -0.009
same,scaled lipid accumulation score,[2],0.662
c1ccc2c3c([nH]c2c1)C1C2CCC(C4CCCNC42)N1CC3 (stereo unspecified) [Nitrarine dihydrochloride],scaled lipid accumulation score,,≤ 0
C[C@H](CS)C(=O)N1CCC[C@H]1C(=O)O [Captopril],scaled lipid accumulation score,,0.036
same,scaled lipid accumulation score,[1],≤ 0
same,scaled lipid accumulation score,library stock concentration: 9.2 mM,≤ -0.006 and ≤ 0
same,scaled lipid accumulation score,[2],≤ 0
C[C@H](CS)C(=O)N1CCC[C@H]1C(=O)O,scaled lipid accumulation score,[2],≤ 0
CCOC(=O)[C@H](CCc1ccccc1)N[C@@H](C)C(=O)N1CCC[C@H]1C(=O)O [Enalapril Maleate],scaled lipid accumulation score,[1],0.026
same,scaled lipid accumulation score,[2],≤ 0
CCOC(=O)[C@H](CCc1ccccc1)N[C@@H](C)C(=O)N1CCC[C@H]1C(=O)O [Enalapril],scaled lipid accumulation score,library stock concentration: 5.3 mM,≤ 0
CCCNC(=O)[C@H]1O[C@@H]1C(=O)N[C@H](C(=O)N1CCC[C@H]1C(=O)OC)C(C)CC (stereo partly specified),scaled lipid accumulation score,library stock concentration: 12.6 mM,0.868 (active)
CCOC(=O)[C@H](CCc1ccccc1)N[C@@H](C)C(=O)N1CCC[C@H]1C(=O)O [Enalapril maleate],scaled lipid accumulation score,,≤ 0
same,scaled lipid accumulation score,[2],≤ 0
CCOC(=O)[C@H](CCc1ccccc1)N[C@@H](C)C(=O)N1CCC[C@H]1C(=O)O,scaled lipid accumulation score,[2],≤ 0
O=C(O)/C(=C\c1c(C(=O)O)[nH]c2cc(Cl)cc(Cl)c12)c1ccccc1,scaled lipid accumulation score,[2],0.017
N[C@H](C(=O)O)[C@H](Cc1ccccc1)C(=O)O [L-Beta-threo-benzyl-aspartate],scaled lipid accumulation score,[2],≤ 0
CC(C)NCC(O)COc1cccc2ccccc12 (racemic) [Propranolol hydrochloride (+/-)],scaled lipid accumulation score,[7],0.363
same,scaled lipid accumulation score,[2],0.457
CC(C)NCC(O)COc1cccc2ccccc12.Cl (stereo unspecified),scaled lipid accumulation score,[2],0.882 (active)
CC(C)NC[C@H](O)COc1cccc2ccccc12 [(S)-(-)-Propranolol hydrochloride],scaled lipid accumulation score,[2],0.518
CC(C)NCC(O)COc1cccc2ccccc12 (stereo unspecified) [Propranolol hydrochloride],scaled lipid accumulation score,,0.378
same,scaled lipid accumulation score,[2],0.74
CC(C)NCC(O)COc1cccc2ccccc12 (stereo unspecified) [Propranolol HCl],scaled lipid accumulation score,[1],≤ 0
same,scaled lipid accumulation score,[2],0.555
CC(C)NCC(O)COc1cccc2ccccc12 (stereo unspecified) [Propranolol],scaled lipid accumulation score,library stock concentration: 7.7 mM,0.676
CC(C)NC[C@H](O)COc1cccc2ccccc12 [(S)-Propranolol hydrochloride],scaled lipid accumulation score,[2],0.445
CC(C)NC[C@H](O)COc1cccc2ccccc12.Cl,scaled lipid accumulation score,library stock concentration: 16.9 mM,1.02 (active)
CC(C)NC[C@@H](O)COc1cccc2ccccc12 [(R)-Propranolol hydrochloride],scaled lipid accumulation score,,0.415
CC(C)NC[C@@H](O)COc1cccc2ccccc12 [Dexpropranolol hydrochloride],scaled lipid accumulation score,[7],0.521
same,scaled lipid accumulation score,[2],≤ 0
CC(C)NC[C@@H](O)COc1cccc2ccccc12 [(R)-(+)-Propranolol hydrochloride],scaled lipid accumulation score,[2],0.656
CC(C)NCC(O)COc1cccc2ccccc12 (stereo unspecified),scaled lipid accumulation score,[2],0.847
CC(C)NC[C@H](O)COc1cccc2ccccc12 [(S)-propranolol hydrochloride],scaled lipid accumulation score,,0.444
CCCOc1ccc(/C=C2/SC(=O)NC2=O)cc1 [PIM1/2 Kinase Inhibitor VI],scaled lipid accumulation score,[1],0.001
C=CCn1c(=O)n([C@@H]2O[C@H](CO)[C@@H](O)[C@H]2O)c2nc(N)[nH]c(=O)c21,scaled lipid accumulation score,[2],0.047
"CCCCC(C)(C)[C@H](O)/C=C/[C@@H]1[C@@H](C/C=C\CCCC(=O)O)[C@H](O)C[C@H]1O [16,16-dimethyl Prostaglandin F2.beta.]",scaled lipid accumulation score,[3],≤ 0
